Assay outcomes (PubChem BioAssay)
An excerpt weighted towards active compounds, which were near 28% of everything screened.
CYP2C9 inhib = inhibitors of human CYP2C9 | CYP2C9 Supersomes, luciferin-H conversion, luminescence | inhibition, % at 5 µM | 96,000 compounds, 20% hits;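 active = blocking of liver enzyme CYP2C9 beyond about 50% at 5 µM, limit read from the data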
CYP2C9 activ = increases human cytochrome P450 2C9 activity | P11712 | recombinant CYP2C9, luciferin-H conversion, luminescence; active compounds read high; factor 1 = untreated enzyme, 0 = blocked | activation factor at 5 µM | 96,000 compounds, 1.4% hits;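 active = activation factor of 2 or more for CYP2C9 at a 5 µM dose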;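 note: 0 = sulfaphenazole-blocked wells and 1 = vehicle-only wells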
CYP2C19 act = activators of human cytochrome P450 2C19 | P33261 | recombinant CYP2C19, luciferin-H EGE luminescence; active compounds read high; 0 = fully inhibited enzyme, 1 = untreated enzyme | activation factor at 5 µM | 96,000 tested, under 10 active | AID 1025;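 active = activation factor of at least 2 at 5 µM in the primary screen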;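 note: 0 = wells with 2.5 mM tranylcypromine and 1 = vehicle-only wells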
DAT uptake mod = changed human dopamine transporter uptake under cocaine IC80; B-score at 10 µM; AID 449768; Q01959; 110,000 compounds, 1.3% hits; LLC-PK1 hDAT cells, [14C]-dopamine uptake with cocaine IC80; actives deviate in either direction;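 active = Z score or B-score, a plate-position-corrected score, falls beyond the plate's 99.7% confidence bounds, in either direction; inactive = both scores lie inside the 99.7% bounds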;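 note: scored against the spread of the other compound wells on the same plate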
D1 mod = allosteric modulators of human D1 dopamine receptor. P21728. HEK293 D1, CRE-luciferase, dopamine EC30 potentiation; actives deviate in either direction. B-score at 10 µM. 58,000 compounds, 5.9% hits;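 active = luminescence count or its row- and column-corrected plate score outside the 99.7% band of the plate's sample wells, on either side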
Target sequence (P21728 whole entry, looked up): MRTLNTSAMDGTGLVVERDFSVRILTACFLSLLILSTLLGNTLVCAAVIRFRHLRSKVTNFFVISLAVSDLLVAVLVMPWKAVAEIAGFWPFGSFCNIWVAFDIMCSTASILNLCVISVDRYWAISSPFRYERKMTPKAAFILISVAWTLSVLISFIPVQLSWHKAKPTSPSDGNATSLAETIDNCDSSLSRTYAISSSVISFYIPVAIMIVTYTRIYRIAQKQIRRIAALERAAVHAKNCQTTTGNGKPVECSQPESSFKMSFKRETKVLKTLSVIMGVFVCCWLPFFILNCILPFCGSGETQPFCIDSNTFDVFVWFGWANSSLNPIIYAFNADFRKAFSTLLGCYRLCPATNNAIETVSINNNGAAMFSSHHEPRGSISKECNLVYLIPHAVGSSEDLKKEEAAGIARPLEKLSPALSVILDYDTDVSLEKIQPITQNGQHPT
CYP2C19 inhib = inhibitors of human CYP2C19; CYP2C19 Supersomes, luciferin-H EGE luminescence, 30 min; P33261; inhibition, % at 5 µM; 96,000 compounds, 21% hits; AID 778;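 active = CYP2C19 inhibition above a set limit at 5 µM in the primary screen, cut at about 50% in these data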;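 note: plate controls were negative control wells for no effect and 2.5 mM tranylcypromine positive control for full effect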
An asterisk follows results filed as active; nt = not tested or not shown.

SMILES	CYP2C9 inhib	CYP2C9 activ	CYP2C19 act	DAT uptake mod	D1 mod	CYP2C19 inhib
Nc1nnc(SCC(=O)NC23CC4CC(CC(C4)C2)C3)s1	9	0.9	0.8	-1.5	nt	16
CSc1nsc(SCC(=O)Nc2ccccn2)n1	-2	1	0.8	-0.039	-0.03	22
COc1ccccc1C1CC(c2ccc(Cl)cc2)Nc2ncnn21 (configuration not stated)	70*	0.3	0	2.2	0.4	98*
Cc1cc2oc3ccc(NCCCn4ccnc4)cc3c(=O)c2cc1C	nt	nt	nt	0.13	nt	nt
CCn1nc(C)c(C(=O)Nc2cc(Oc3ccc(Cl)cc3)cc([N+](=O)[O-])c2)c1C	48	0.5	0.8	0.0021	nt	25
COC(=O)c1ccnc(/C=N/O)c1	nt	nt	nt	-1.5	0.19	nt
O=C(Nc1nc(-c2ccccc2)cs1)c1cccc(S(=O)(=O)N2CCN(Cc3ccccc3)CC2)c1	90*	0.1	0.5	nt	nt	53*
O=C(CSc1nccn1-c1ccccc1)N1CCc2ccccc21	15	0.9	0	-0.26	0.18	96*
Cn1c(Cn2c(=O)sc3ccccc32)nnc1SCC(=O)Nc1ccc2c(c1)OCO2	nt	nt	nt	-0.76	0.72	nt
CCOC(=O)CCc1c(C)c(C#N)c2nc3ccccc3n2c1-n1ccnc1	-2	1	1	0.51	0.19	1
COc1cccc(CNC(=O)CCS(=O)(=O)c2cccc3nsnc23)c1	-33	1.3	0.4	nt	0.071	64*
CNC(=O)c1ccc(N(Cc2ccccc2C)S(C)(=O)=O)cc1	43	0.6	0.4	0.53	1.1	57*
CC(C)n1nc(Cc2cccc3ccccc23)c(C#N)c1N	nt	nt	nt	0.14	nt	nt
Cc1nc(=O)c(-c2ccccc2)c(C)n1-c1ccccc1O	10	0.9	0.8	-1.3	-5.6*	17
O=C(NC1CCCCC1)N1CCCC(c2nc(-c3ccc(S(=O)(=O)N4CCCC4)cc3)no2)C1 (configuration not stated)	3	1	1.1	-0.27	-0.68	-8
C=CCn1c(SCC(=O)c2ccc(CNC(C)=O)o2)nc2scc(C3CC3)c2c1=O	73*	0.3	0.4	1	-0.25	57*
CC1(C)Cc2c(sc3ncn4nc(-c5ccco5)nc4c23)CO1	nt	nt	nt	nt	5.9*	nt
CC1CN(C(=O)CCN2C(=O)c3ccccc3C2=O)CC(C)O1 (configuration not stated)	nt	nt	nt	0.027	nt	nt
CCOc1cc(/C=N/O)cc(Cl)c1OC	-8	1.1	0.9	0.11	nt	6
Cc1cccc(N2CC(C(=O)OCC(=O)c3ccc(OC(=O)c4cccs4)cc3)CC2=O)c1C (configuration not stated)	76*	0.2	0.3	-0.35	nt	71*
CC1Cc2ccccc2N1c1ncnc2c1nnn2Cc1ccccc1 (configuration not stated)	65*	0.4	0.5	-0.32	0.2	47
O=C(NCCN1CCOCC1)C1CCN(Cc2ccccc2O)CC1	8	0.9	1.2	-0.036	0.013	-16
CCc1nc2ccccc2c(C(=O)OCC(=O)Nc2ccc(S(=O)(=O)N3CCOCC3)cc2)c1C	54*	0.5	1	1.3	0.46	-2
CN(CC(=O)Nc1cccc2c1CCCC2)S(=O)(=O)c1ccccc1	-128	2.3*	0.7	-0.62	nt	26
O=C(COc1ccccc1F)c1ccc(O)cc1O	6	0.9	0.1	2.2	4.1	92*
SMILES	CYP2C9 inhib	CYP2C9 activ	CYP2C19 act	DAT uptake mod	D1 mod	CYP2C19 inhib
C#Cc1ccc([C@@H]2C=C(C(=O)O)O[C@H](OCC)[C@H]2CCCO)cc1	nt	nt	nt	0.29	nt	nt
CCOC(=O)c1cc(-c2ccccc2)sc1NC(=O)CSc1nnnn1C	26	0.7	0.7	-0.64	3.1	33
O=C(O)C1CSC2(CCN(Cc3ccccc3)CC2)N1 (configuration not stated)	nt	nt	nt	-0.61	-0.42	nt
Cc1cccc(-n2nnnc2SCC(=O)NCCN2C(=O)CSC2=O)c1	-71	1.7	0.2	0.51	0.6	77*
O=C1c2oc3ccccc3c(=O)c2C(c2cccnc2)N1CCCN1CCOCC1 (configuration not stated)	-4	1	1	-0.69	0.61	-5
CC(C)CC(=O)NC(NCC1CCCO1)C(Cl)(Cl)Cl (configuration not stated)	32	0.7	0.4	-0.48	nt	57*
COCc1nnc(NS(=O)(=O)c2ccc(Br)cc2)s1	57*	0.4	1.1	-1.7	-1.3	-13
COc1ccc(-c2noc(CCC(=O)NC3CCN(Cc4ccccc4)CC3)n2)cc1	84*	0.2	0.3	0.37	nt	73*
Cc1ccc(-c2nnn(CC(=O)N(Cc3cccs3)C(C(=O)NC3CCCC3)c3ccncc3)n2)cc1 (configuration not stated)	nt	nt	nt	0.66	nt	nt
O=C(CCC1CCCC1)Nc1ccon1	12	0.9	0.7	-0.1	-1.4	26
COc1ccc(-c2cc(C(F)F)n3ncc(C(=O)NCC4CCCO4)c3n2)cc1 (configuration not stated)	30	0.7	0.9	-0.25	1.9	13
CCCCOCCCn1c(-c2ccco2)nc2nc3ccccc3nc21	52*	0.5	0.5	3.5*	-0.096	50
COc1ccccc1N1CCN(C(=O)CSc2nc3ccccc3o2)CC1	34	0.7	0.4	9.7e-05	nt	64*
O=C(Nc1cccnc1)c1ccc(COc2cc(Cl)ccc2Cl)o1	60*	0.4	0.3	-0.66	nt	74*
COc1cc(S(=O)(=O)N(Cc2ccc(C)cc2)C2CCCCC2)ccc1-n1cnnn1	84*	0.2	0.1	0.52	0.15	86*
NC(=O)CSc1nnc(C2CC2)n1Cc1ccccc1	4	1	1	0.4	-0.094	-5
COC(=O)c1ccc(-n2cnc(Cl)n2)c(F)c1	5	1	0.9	-0.046	nt	5
CC1(C)CC(=O)C2=C(C1)OC(/N=C/N1CCOCC1)=C(C#N)C2c1ccccc1 (configuration not stated)	65*	0.3	0.7	0.69	-0.17	31
Cc1cc(-c2nnc3n2CCCCC3)c(C)n1-c1ccccc1	51*	0.5	0.7	-0.67	-1.2	34
O=C(Nc1ccc2nc(C3CC3)n(Cc3ccc(F)cc3)c(=O)c2c1)c1ccco1	67*	0.3	0.4	0.2	1.2	56*
Nc1ccccc1SCC(=O)N1CCc2ccccc21	33	0.7	0.2	0.94	0.35	76*
O=S(=O)(NCC1CCCO1)c1ccc(S(=O)(=O)N2CCCC2)cc1 (configuration not stated)	10	0.9	1	-1.4	nt	4
CCOC(=O)c1ccccc1NC(=O)CN(c1ccccc1OCC)S(C)(=O)=O	13	0.9	0.9	-0.1	0.29	9
CCc1nc(-c2ccccc2O)n(-c2ccccc2)n1	18	0.8	0.3	0.6	nt	74*
CC1C(=O)CC(c2ccccc2)N(C)C1c1ccccc1 (configuration not stated)	90*	0.1	0	-0.34	nt	100*
Cc1cc(C)c(C#N)c(SCC(=O)c2cc(C)n(CCc3ccccc3)c2C)n1	85*	0.2	0.2	0.61	nt	82*
